According to the supplement of paper PMC9446081:
± gives the standard deviation of the averaged measurements.

Key:
Experiment in all cases: relative enzymatic activity vs untreated control (fraction); higher = less inhibition
Conditions in all cases: 100 µM; incubation time: 2 h at 37 C
DNA gyrase = tested on: DNA gyrase
Protocol: (§1)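 In vitro enzymatic inhibition assays (ProFoldin kits) for 12 purified essential E. coli enzymes or complexes, each treated with 218 active antibacterial compounds at 100 µM for 2 h at 37°C. Read-outs were fluorescence or absorbance (phosphate detection, dye binding), converted to activity via standard curves and expressed relative to untreated DMSO controls.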

DNA helicase = DNA helicase (UniProt P0ACB1)
Protocol: as §1

DNA ligase = DNA ligase (UniProt B1XA82)
Protocol: as §1

DNA polymerase = DNA polymerase (UniProt P10443)
Protocol: as §1

DNA primase = DNA primase (UniProt P0ABS7)
Protocol: as §1

GlmU = GlmU (UniProt A7ZTU1)
Protocol: as §1

Guanlyate kinase = Guanlyate kinase (UniProt Q0TBG1)
Protocol: as §1

MurA = MurA (UniProt Q3YX52)
Protocol: as §1

MurD = biological target: T1, MurD (UniProt P14900)
T1 sequence (whole entry): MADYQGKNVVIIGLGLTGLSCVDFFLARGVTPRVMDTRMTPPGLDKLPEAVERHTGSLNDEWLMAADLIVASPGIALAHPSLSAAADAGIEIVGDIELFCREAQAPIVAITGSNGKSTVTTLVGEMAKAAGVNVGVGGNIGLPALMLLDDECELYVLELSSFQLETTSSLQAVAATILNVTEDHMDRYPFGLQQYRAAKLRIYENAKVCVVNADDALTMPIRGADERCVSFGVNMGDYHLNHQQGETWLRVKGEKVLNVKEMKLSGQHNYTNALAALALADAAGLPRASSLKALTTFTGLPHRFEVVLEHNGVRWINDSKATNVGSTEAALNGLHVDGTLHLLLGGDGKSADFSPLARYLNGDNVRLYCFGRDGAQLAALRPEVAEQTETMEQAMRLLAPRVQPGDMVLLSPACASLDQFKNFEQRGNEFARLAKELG
Protocol: as §1

MurF = biological target: T2, MurF (UniProt P11880)
T2 sequence (whole entry): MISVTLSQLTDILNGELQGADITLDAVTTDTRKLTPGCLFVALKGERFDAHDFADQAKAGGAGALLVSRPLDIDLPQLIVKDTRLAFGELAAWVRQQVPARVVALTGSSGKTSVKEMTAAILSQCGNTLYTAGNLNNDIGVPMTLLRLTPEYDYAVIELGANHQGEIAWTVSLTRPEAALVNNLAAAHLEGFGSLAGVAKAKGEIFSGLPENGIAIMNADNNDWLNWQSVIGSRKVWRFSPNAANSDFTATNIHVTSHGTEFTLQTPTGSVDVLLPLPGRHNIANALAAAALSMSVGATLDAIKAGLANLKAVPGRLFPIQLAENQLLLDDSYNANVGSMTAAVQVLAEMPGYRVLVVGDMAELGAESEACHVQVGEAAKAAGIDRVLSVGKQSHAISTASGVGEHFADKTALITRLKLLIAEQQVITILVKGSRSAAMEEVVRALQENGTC
Protocol: as §1

RNA polymerase = tested on: RNA polymerase
Protocol: as §1

Sequence of Guanlyate kinase (Q0TBG1 whole entry): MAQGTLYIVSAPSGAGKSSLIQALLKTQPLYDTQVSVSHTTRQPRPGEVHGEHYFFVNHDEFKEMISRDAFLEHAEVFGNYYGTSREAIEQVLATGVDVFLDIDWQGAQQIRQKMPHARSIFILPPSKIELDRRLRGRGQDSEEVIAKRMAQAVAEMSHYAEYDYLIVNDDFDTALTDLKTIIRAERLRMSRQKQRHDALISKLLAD
Sequence of DNA polymerase (P10443 whole entry): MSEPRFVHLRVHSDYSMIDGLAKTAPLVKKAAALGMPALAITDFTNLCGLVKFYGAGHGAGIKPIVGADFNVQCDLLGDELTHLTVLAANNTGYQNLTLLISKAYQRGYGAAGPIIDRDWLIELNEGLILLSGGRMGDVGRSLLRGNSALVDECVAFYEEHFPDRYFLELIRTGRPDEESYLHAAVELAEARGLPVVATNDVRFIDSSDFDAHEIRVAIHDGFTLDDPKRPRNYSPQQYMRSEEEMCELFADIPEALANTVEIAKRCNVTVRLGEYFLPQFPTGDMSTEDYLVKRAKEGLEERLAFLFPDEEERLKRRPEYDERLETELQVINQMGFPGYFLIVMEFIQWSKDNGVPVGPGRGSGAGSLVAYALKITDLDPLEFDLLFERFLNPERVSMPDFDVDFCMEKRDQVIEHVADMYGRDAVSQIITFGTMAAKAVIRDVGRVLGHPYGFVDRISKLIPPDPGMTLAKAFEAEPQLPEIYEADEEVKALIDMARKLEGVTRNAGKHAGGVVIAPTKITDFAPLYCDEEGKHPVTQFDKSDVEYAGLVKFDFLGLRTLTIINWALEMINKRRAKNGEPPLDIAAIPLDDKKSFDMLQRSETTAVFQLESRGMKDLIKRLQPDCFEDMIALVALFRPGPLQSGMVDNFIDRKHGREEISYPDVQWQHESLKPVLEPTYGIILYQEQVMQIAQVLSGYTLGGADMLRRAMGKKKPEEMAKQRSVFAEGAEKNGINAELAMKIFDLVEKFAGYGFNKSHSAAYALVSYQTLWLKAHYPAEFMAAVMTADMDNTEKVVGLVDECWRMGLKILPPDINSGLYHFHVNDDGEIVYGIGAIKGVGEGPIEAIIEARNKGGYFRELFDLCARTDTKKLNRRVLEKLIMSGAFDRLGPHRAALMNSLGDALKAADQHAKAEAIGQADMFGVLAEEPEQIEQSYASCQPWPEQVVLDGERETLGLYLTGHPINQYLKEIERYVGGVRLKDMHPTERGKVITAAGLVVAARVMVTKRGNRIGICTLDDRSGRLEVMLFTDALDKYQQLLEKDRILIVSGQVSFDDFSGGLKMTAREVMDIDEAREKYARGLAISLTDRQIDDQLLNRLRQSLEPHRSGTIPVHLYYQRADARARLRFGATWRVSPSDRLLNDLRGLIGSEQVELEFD
Sequence of GlmU (A7ZTU1 whole entry, looked up): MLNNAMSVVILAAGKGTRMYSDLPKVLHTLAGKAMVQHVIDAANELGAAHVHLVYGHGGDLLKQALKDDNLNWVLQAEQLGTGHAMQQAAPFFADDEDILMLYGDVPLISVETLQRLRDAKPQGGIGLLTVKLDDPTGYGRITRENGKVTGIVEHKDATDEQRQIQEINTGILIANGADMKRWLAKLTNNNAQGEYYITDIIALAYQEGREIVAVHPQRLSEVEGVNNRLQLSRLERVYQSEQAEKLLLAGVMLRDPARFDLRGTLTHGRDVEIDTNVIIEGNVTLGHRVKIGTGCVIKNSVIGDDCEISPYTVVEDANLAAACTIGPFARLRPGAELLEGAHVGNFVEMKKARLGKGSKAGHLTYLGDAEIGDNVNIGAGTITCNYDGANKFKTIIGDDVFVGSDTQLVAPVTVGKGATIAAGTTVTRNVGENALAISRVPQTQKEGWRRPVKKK
Sequence of MurA (Q3YX52 whole entry): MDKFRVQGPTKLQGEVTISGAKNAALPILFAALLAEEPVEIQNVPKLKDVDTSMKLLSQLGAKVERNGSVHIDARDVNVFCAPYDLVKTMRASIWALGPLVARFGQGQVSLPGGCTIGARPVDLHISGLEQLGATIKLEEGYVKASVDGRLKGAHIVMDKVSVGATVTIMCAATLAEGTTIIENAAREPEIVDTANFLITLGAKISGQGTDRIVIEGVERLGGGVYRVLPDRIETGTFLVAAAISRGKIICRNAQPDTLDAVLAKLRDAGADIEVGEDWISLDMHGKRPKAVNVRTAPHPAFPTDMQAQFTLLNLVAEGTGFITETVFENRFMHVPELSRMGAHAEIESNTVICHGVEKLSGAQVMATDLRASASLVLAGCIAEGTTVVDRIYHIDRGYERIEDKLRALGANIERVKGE
Sequence of DNA helicase (P0ACB1 whole entry): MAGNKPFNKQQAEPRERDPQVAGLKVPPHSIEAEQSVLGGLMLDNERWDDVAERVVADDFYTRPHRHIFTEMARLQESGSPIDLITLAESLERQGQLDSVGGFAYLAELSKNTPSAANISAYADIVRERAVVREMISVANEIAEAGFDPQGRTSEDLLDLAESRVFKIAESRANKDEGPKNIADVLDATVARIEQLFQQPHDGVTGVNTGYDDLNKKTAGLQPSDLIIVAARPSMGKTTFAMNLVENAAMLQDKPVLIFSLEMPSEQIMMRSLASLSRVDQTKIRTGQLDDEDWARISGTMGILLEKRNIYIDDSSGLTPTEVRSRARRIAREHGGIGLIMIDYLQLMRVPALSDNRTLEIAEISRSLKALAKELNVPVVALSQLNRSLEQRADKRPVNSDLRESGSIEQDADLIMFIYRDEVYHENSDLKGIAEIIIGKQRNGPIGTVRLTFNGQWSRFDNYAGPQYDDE
Sequence of DNA primase (P0ABS7 whole entry): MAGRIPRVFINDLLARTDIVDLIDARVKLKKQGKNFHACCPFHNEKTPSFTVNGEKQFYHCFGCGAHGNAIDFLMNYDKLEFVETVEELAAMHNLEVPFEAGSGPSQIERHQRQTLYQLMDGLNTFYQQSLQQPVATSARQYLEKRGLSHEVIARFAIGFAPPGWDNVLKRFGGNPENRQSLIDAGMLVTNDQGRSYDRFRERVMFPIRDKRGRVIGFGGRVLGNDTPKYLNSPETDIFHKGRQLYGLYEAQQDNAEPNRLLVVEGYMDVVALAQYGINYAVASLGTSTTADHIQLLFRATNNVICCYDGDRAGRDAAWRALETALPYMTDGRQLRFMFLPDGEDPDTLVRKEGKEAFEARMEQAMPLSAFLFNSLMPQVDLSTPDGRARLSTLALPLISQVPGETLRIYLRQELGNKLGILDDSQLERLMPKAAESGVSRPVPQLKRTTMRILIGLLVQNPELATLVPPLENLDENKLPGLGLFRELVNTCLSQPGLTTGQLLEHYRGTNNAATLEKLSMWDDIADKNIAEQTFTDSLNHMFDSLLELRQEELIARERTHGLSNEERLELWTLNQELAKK
Sequence of DNA ligase (B1XA82 whole entry): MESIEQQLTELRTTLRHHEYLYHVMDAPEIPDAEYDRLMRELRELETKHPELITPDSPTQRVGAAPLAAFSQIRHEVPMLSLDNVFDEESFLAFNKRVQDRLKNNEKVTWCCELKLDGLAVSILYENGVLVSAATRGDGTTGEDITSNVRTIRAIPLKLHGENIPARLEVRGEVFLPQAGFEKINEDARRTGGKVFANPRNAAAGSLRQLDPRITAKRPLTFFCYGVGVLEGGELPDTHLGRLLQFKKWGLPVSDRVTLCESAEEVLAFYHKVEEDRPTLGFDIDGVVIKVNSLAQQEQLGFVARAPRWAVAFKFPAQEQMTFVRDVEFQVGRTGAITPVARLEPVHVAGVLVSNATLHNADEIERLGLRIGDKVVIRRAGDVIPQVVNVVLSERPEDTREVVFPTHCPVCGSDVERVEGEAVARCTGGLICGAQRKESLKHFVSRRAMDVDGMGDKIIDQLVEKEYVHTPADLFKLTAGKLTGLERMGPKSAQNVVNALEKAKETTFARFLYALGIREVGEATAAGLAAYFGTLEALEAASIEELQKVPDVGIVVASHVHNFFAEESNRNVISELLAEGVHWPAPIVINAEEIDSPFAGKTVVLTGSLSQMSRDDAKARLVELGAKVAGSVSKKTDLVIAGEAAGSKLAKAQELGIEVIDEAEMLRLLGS

SMILES | relative enzymatic activity (DNA gyrase) | relative enzymatic activity (DNA helicase) | relative enzymatic activity (DNA ligase) | relative enzymatic activity (DNA polymerase) | relative enzymatic activity (DNA primase) | relative enzymatic activity (GlmU) | relative enzymatic activity (Guanlyate kinase) | relative enzymatic activity (MurA) | relative enzymatic activity (MurD) | relative enzymatic activity (MurF) | relative enzymatic activity (RNA polymerase)
O=C1OC(=O)[C@H]2[C@@H]1[C@H]1CC[C@H]2O1 | 0.864 ± 0.32 | 0.551 ± 0.09 | 1.15 ± 0.085 | 1.01 ± 0.012 | 0.811 ± 0.0082 | 1.07 ± 0.033 | 1.01 ± 0.066 | 0.734 ± 0.16 | 0.606 ± 0.38 | 0.979 ± 0.22 | 0.888 ± 0.18
Cc1ccc(S(=O)(=O)O)cc1.NC1CCN(c2nc3c(cc2F)c(=O)c(C(=O)O)cn3-c2ccc(F)cc2F)C1.O (stereo not drawn) | 1.41 ± 0.49 | 0.509 ± 0.054 | 1.02 ± 0.043 | 1.15 ± 0.22 | 0.892 ± 0.035 | 0.991 ± 0.05 | 0.699 ± 0.11 | 0.644 ± 0.029 | 0.935 ± 0.86 | 1.01 ± 0.21 | 0.771 ± 0.031
CN1CCN(c2c(F)cc3c(=O)c(C(=O)O)cn(CCF)c3c2F)CC1 | 0.024 ± 0.034 | 0.746 ± 0.23 | 1.37 ± 0.041 | 1.28 ± 0.3 | 0.722 ± 0.21 | 1.16 ± 0.2 | 0.94 ± 0.085 | 0.748 ± 0.029 | 0.591 ± 0.39 | 0.984 ± 0.22 | 1.05 ± 0.31
CN(C)C1C(O)=C(C(N)=O)C(=O)C2(O)C(O)=C3C(=O)c4c(O)ccc(Cl)c4C(C)(O)C3CC12.Cl (stereo not drawn) | 1.15 ± 0.17 | 0.47 ± 0.023 | 1.03 ± 0.23 | 1.35 ± 0.47 | 0.707 ± 0.21 | 0.974 ± 0.048 | 0.961 ± 0.076 | 0.767 ± 0.014 | 0.584 ± 0.37 | 0.93 ± 0.17 | 0.822 ± 0.027
CCC1OC(=O)C(C)C(=O)C(C)C(OC2OC(C)CC(N(C)C)C2O)C(C)(OC)CC(C)C(=O)C(C)C2N(CCCCn3cnc(-c4cccnc4)c3)C(=O)OC12C (stereo not drawn) | 0.862 ± 0.39 | 0.396 ± 0.024 | 1.1 ± 0.3 | 1.24 ± 0.3 | 0.854 ± 0.012 | 0.9359 ± 0.0057 | 0.967 ± 0.099 | 0.668 ± 0.05 | 0.525 ± 0.34 | 0.799 ± 0.13 | 0.822 ± 0.037
CC1CCc2cc(F)cc3c(=O)c(C(=O)O)cn1c23 (stereo not drawn) | 0.0609 ± 0.086 | 0.593 ± 0.15 | 0.937 ± 0.35 | 1.41 ± 0.53 | 0.655 ± 0.13 | 0.9984 ± 0.0089 | 1.03 ± 0.1 | 0.715 ± 0.16 | 0.568 ± 0.39 | 0.97 ± 0.2 | 1.04 ± 0.22
CCn1cc(C(=O)O)c(=O)c2cc(F)c(N3CCN(C(=S)Nc4cc(C(F)(F)F)ccc4Cl)CC3)cc21 | 0.0352 ± 0.05 | 0.303 ± 0.029 | 0.85 ± 0.036 | 0.51 ± 0.72 | 1.49 ± 0.75 | 1.03 ± 0.024 | 0.915 ± 0.081 | 0.654 ± 0.18 | 0.629 ± 0.41 | 0.996 ± 0.24 | 1.17 ± 0.075
CCN1CCN(C(=O)NC(C(=O)NC2C(=O)N3C2SC(C)(C)C3C(=O)[O-])c2ccccc2)C(=O)C1=O.[Na+] (stereo not drawn) | 0.801 ± 0.4 | 0.634 ± 0.2 | 1.1 ± 0.11 | 1.32 ± 0.43 | 0.757 ± 0.24 | 0.886 ± 0.12 | 0.965 ± 0.12 | 0.612 ± 0.16 | 0.587 ± 0.41 | 0.938 ± 0.29 | 0.916 ± 0.077
CC1CN(c2c(F)c(F)c3c(=O)c(C(=O)O)cn(C4CC4)c3c2F)CC(C)N1 (stereo not drawn) | 0.063 ± 0.089 | 0.599 ± 0.21 | 1.09 ± 0.085 | 0.509 ± 0.72 | 0.8561 ± 0.0075 | 0.97 ± 0.066 | 0.949 ± 0.073 | 0.676 ± 0.015 | 0.597 ± 0.41 | 1.09 ± 0.014 | 0.847 ± 0.13
O=C1CN(N=Cc2ccc([N+](=O)[O-])o2)C(=O)N1 | 1.07 ± 0.045 | 0.467 ± 0.062 | 1.42 ± 0.59 | 1.32 ± 0.47 | 0.655 ± 0.11 | 0.964 ± 0.044 | 0.855 ± 0.027 | 0.649 ± 0.061 | 0.593 ± 0.41 | 0.96 ± 0.23 | 0.815 ± 0.028
Cc1cc(O)c(C(=O)NC(C(=O)NC2C(=O)N3C(C(=O)O)=C(CSc4nnnn4C)CSC23)c2ccc(O)cc2)cn1 (stereo not drawn) | 0.926 ± 0.39 | 0.805 ± 0.39 | 1.22 ± 0.41 | 1.34 ± 0.42 | 0.891 ± 0.028 | 0.962 ± 0.018 | 0.925 ± 0.044 | 0.346 ± 0.0056 | 0.601 ± 0.41 | 0.945 ± 0.24 | 0.862 ± 0.071
CC1C(NC(=O)C(=NOC(C)(C)C(=O)O)c2csc(N)n2)C(=O)N1S(=O)(=O)O (stereo not drawn) | 0.879 ± 0.42 | 0.582 ± 0.14 | 1.36 ± 0.2 | 0.711 ± 0.38 | 0.832 ± 0.01 | 0.903 ± 0.016 | 0.908 ± 0.068 | 0.798 ± 0.071 | 0.589 ± 0.39 | 0.948 ± 0.24 | 0.844 ± 0.071
CC[C@H]1OC(=O)[C@H](C)[C@@H](O[C@H]2C[C@@](C)(OC)[C@@H](O)[C@H](C)O2)[C@H](C)[C@@H](O[C@@H]2O[C@H](C)C[C@H](N(C)C)[C@H]2O)[C@](C)(O)C[C@@H](C)CN(C)[C@H](C)[C@@H](O)[C@]1(C)O | 0.608 ± 0.34 | 0.527 ± 0.072 | 0.871 ± 0.086 | 1.04 ± 0.12 | 0.836 ± 0.027 | 0.99 ± 0.031 | 0.865 ± 0.079 | 0.746 ± 0.079 | 0.58 ± 0.37 | 0.95 ± 0.23 | 0.897 ± 0.19
